Consider 56 compounds from PubChem BioAssay AID759 (NMMLSC, 2007).

About 270 (0.14%) of roughly 190,000 compounds were called active. Roughly 2% stayed inconclusive and do not appear here. Only a selection was taken, and actives are over-represented in it overall. Unmarked numbers belong to inactive results.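 The calls were made as follows: active = GTP binding activity at least 20% away from the 100% baseline, either lowered as inhibitor or raised as activator; inconclusive = flagged as likely green fluorescent, judged across all proteins in the well; inactive = the rest.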

Chain of GTPase HRas (Homo sapiens) (P01112 whole entry, looked up): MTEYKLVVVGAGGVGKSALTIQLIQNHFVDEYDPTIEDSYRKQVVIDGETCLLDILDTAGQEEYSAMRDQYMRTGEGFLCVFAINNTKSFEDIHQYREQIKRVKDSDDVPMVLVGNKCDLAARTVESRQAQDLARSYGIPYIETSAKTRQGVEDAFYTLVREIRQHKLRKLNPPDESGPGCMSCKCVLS

The assay concerns the target GTPase HRas (Homo sapiens) (UniProt P01112). As to the kind of experiment: HRas wt fluorescent GTP binding changes, either direction – biochemical, wildtype, bead-based flow cytometry, multiplex, primary screen (AID 759).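 Also: 0% = unlabeled GTP competition control and 100% = no-compound control.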 The settings on record: GST-Ras wt beads, Bodipy-FL-GTP binding, at 10 µM, actives lie on both sides.
With `COc1ccc(O)c(C(=O)c2cnc3c(c2)c(-c2ccc(F)cc2)c(C#N)c(=O)n3C)c1`, the GTP binding activity was 95%.

For the compound `O=C(O)CCCCCNc1ncnc2ccc(Br)cc12`, the GTP binding activity is 97%. Regarding `Cc1nc(CN2CCN(C(=O)CCc3nnc(Cc4c[nH]c5ccccc45)o3)CC2)cs1`, the GTP binding activity was 95%. Then `COc1ccccc1NC(=O)COC(=O)Cc1ccc(S(=O)(=O)N2CCCCC2)s1`, with 98%; and `O=C(O)/C=C/c1cn(-c2ccccc2)nc1-c1cccs1`, with 92%.

In the case of `CC(C)(C)C(=O)N(Cc1ccccc1)c1ccccn1`, the GTP binding activity was 95%.

Turning to `Cc1cc(OC(=O)c2ccccc2)c([N+](=O)[O-])c(=O)[nH]1`, the GTP binding activity was 101%. The same measure for `CCNC(=O)CC1C(=O)N(c2ccc(OC)cc2)C(=S)N1CCc1ccncc1` (stereo unspecified): 98%; for `CC(=O)C1(C)N(O)C(C)(C)C(c2cccs2)=[N+]1[O-]` (stereo unspecified): 98%; for `CCC(C)NC(=O)/C=C/c1ccc(S(=O)(=O)NCc2ccco2)cc1` (stereo unspecified): 99%.

`CCCCNC(=O)Nc1c(C)cc(SC#N)cc1C`: the GTP binding activity is 95%. The same measure for `COc1cc(C(=O)N[C@@H](C)C(=O)NCc2ccco2)cc(OC)c1OC`: 98%; for `O=C(CC1C(=O)NCCN1CC(c1ccccc1)c1ccccc1)NCCc1cn[nH]c1` (stereo unspecified): 99%. Consider `CCCN(CC(=O)Nc1ccc(C(N)=O)cc1)CC(=O)Nc1ccccc1C`, for which the GTP binding activity was 96%. Then `CCC(=O)OCCNc1nc(-c2ccccc2)nc2ccccc12`, with 98%; and `O=S(=O)(NCc1ccccc1)c1ccc(S(=O)(=O)N2CCCC2)cc1`, with 101%. The same measure for `CC(=O)Nc1ccc(NC(=O)COc2ccc(S(=O)(=O)NC(C)c3ccccc3)cc2)cc1` (stereo unspecified): 114%; for `CCOC(=O)c1c(-c2cccc(N)c2)cn2ccccc12`: 99%; for `CN(Cc1cc2cc(F)ccc2[nH]1)Cc1nc(-c2cnccn2)no1`: 98%. Then `COc1ncnc2sc3c(c12)CCCC3`, with 103%; and `COc1ccc(N2CCN(CCCNC(=O)C3CCN(S(=O)(=O)N4CCOCC4)CC3)CC2)cc1`, with 96%.

Regarding `O=C(C1CCN(S(=O)(=O)c2ccc(Br)s2)CC1)N1CCN(C2CCCCC2)CC1`, the GTP binding activity is 95%. Then `Cc1cc(/C=N/NC(N)=O)c(C)n1C1CCCCC1`, with 100%.

For the compound `NC(=O)COc1ccc(C23CC4CC(CC(C4)C2)C3)cc1`, the GTP binding activity was 95%. The same measure for `Cc1ccc(Nc2c(F)c(F)c(F)c(F)c2C(=O)O)c(C)c1`: 124% [activator] (active); for `CN(/C(=N/S(=O)(=O)c1cccs1)c1ccccc1)c1ccc(O)cc1`: 88%. The same measure for `Cc1cc2nc(C(F)(F)F)cc(-c3cccs3)n2n1`: 90%; for `Oc1cccc2ccc(/C=C/c3ccc(Br)s3)nc12`: 100%. The same measure for `O=C(Nc1ccccc1C(=O)N1CCOCC1)c1ccc(CSc2ccccc2)cc1`: 100%.

Take `COc1c(C)cc(C(=O)C2CCCN(S(=O)(=O)c3c(C)noc3C)C2)cc1C` (stereo unspecified): the GTP binding activity was 96%. As to `Cc1cccc(NC(=O)CSc2nc3[nH]ncc3c(=O)[nH]2)c1`, the GTP binding activity is 97%. Regarding `COC(=O)c1nn(-c2cccc(Cl)c2)ccc1=O`, the GTP binding activity was 97%. Then `O=C(COC(=O)c1cnccn1)Nc1cccc2ccccc12`, with 96%. The same measure for `CCOC(=O)c1ccc(Nc2cc(C)nc3nc(C)nn23)cc1`: 98%; for `O=C(CCCc1ccccc1)NCc1ccccc1`: 94%; for `Cc1cc(C)cc(NC(=O)N2CCCCCCC2)c1`: 100%.

With `Cc1nn(C)c(C)c1CN(C(=O)CCc1nnc(Cc2c[nH]c3ccccc23)o1)C(C)C`, the GTP binding activity is 95%. The same measure for `Cc1ccccc1C(=O)Nc1ccc(N2CCCCCC2)cc1`: 96%.

With `CCOc1cc(NC(=S)NCc2ccco2)c(OCC)cc1NC(=O)c1ccco1`, the GTP binding activity was 98%. The same measure for `C=CCOCCN(C)C1=NS(=O)(=O)c2ccccc21`: 100%; for `COc1ccc(NC(=O)COC(=O)c2ccncc2)c(OC)c1`: 97%; for `O=C(Nc1ccc(Br)cn1)c1ccc([N+](=O)[O-])o1`: 98%. Regarding `CCCCn1nc(C(=O)Nc2ccc(S(=O)(=O)Nc3ncccn3)cc2)c2ccccc2c1=O`, the GTP binding activity is 98%. Then `Cc1[nH]c2c(C(=O)N3CCCC(CCC(=O)NCc4ccccc4F)C3)cccc2c1C` (stereo unspecified), with 106%. The same measure for `CC/C(Cc1ccccc1)=N/NC(=O)CCn1nnc2ccccc21`: 101%; for `COCCCNC(=S)N1CCCC(c2nc3cc(C)c(C)cc3[nH]2)C1` (stereo unspecified): 95%. Then `O=C(CC12CC3CC(CC(C3)C1)C2)NCc1ccco1`, with 96%.

Consider `CNC(=O)NC(=O)CSc1nnc(-c2ccc(F)cc2)n1CC1CCCO1` (stereo unspecified), for which the GTP binding activity was 97%.

`CCc1ccc(CN2C(=O)c3ccccc3C2C(=O)NCC2CCCO2)cc1` (stereo unspecified): the GTP binding activity is 96%.

Regarding `CCOC(=O)c1cc2c(=O)[nH]c(C(Cl)(Cl)Cl)nc2o1`, the GTP binding activity is 100%. The same measure for `CCc1ccc(CN(C)Cc2nc(Cc3ccccc3)no2)nc1`: 98%. Then `Cc1noc(C)c1COc1cccc(C(=O)Nc2cccnc2)c1`, with 97%; and `COc1ccc(/C=C/CN2CCN(Cc3ccc(C)cc3)C(CCO)C2)cc1` (stereo unspecified), with 105%; and `C=CCNc1nc(Nc2ccc(Cl)cc2)nc(OC)n1`, with 104%. Then `O=C(NCc1ccc(F)cc1)C(c1ccccc1)N(C(=O)c1csnn1)C1CC1` (stereo unspecified), with 95%; and `O=C(Nc1cccc(Cl)c1)c1cc([N+](=O)[O-])ccc1N1CCN(CCO)CC1`, with 97%.
